A number with no mark means an inactive call. Inconclusive results are not listed. Entries that show only a call come without a potency. The source made the active and inactive calls. Calls follow the shape of the dose curve; as a rule, active = well fitted curve in the direction sought with a large enough effect; inconclusive = small, poorly fitted or top-dose-only effect, or another doubt; inactive = no such curve, though single readings can be large; an effect the other way counts as inactive or inconclusive.
Assays:
[1] = target: Glutathione peroxidase 1 (Homo sapiens) (UniProt P07203); test: Primary qHTS Assay for Inhibitors of Recombinant Selenoprotein Glutathione Peroxidase 1 (GPX1) (AID 1845191); also: nearly all actives have a fitted effect of over 65% in size
Method in brief: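 GPX1 10 nM, GR 100 nM, GSH 1 mM, NADPH 0.5 mM, CHP 0.5 mM (final). 30-min cpd preincubation, RT. Ex340/Em450 read t=0, t=15 min.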

[2] = target: Phospholipid hydroperoxide glutathione peroxidase GPX4 (Homo sapiens) (UniProt P36969); test: Primary qHTS Assay for Inhibitors of Recombinant Selenoprotein Glutathione Peroxidase 4 (GPX4) (AID 1845192); also: nearly all actives have a fitted effect of over 65% in size
Method in brief: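 qHTS, GR-coupled: GPX4 200 nM + cpd 30 min RT → GSH 1 mM, NADPH 0.5 mM, GR 100 nM → CHP 0.5 mM start; fluor 340/450 at t0 and t15 min; no-enzyme wells as control.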

[3] = target: Luciferin 4-monooxygenase (Photinus pyralis) (UniProt P08659); test: Primary firefly luciferase (FLuc) qHTS assay for identification of artifact compounds. (AID 1845220); also: nearly all actives have a fitted effect of over 60% in size
Method in brief: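 In this counter-screen for luciferase artifacts, test compounds met substrate (10 uM each luciferin and ATP) before 10 nM enzyme started the reaction. Light output was measured 5 min later.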

[4] = Primary fluorescence-based thiol-reactive (MSTI) qHTS assay for identification of artifact compounds. (AID 1845221); also: nearly all actives have a fitted effect of over 65% in size; also: potency is read from the fitted curve at half-maximal effect
Method in brief: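 Thiol-reactive compounds detected by quenching of 4 uM MSTI fluorescence (525/598 nm) after 1 h room-temperature dark incubation in PBS pH 7.4, 2% DMSO. qHTS titration; percent inhibition Hill-fitted against Acetyl-MSTI/MSTI controls.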

[5] = system: Nanoluciferase (engineered Oplophorus gracilirostris luciferase); test: Primary Nanoluciferase (NLuc) qHTS assay for identification of artifact compounds. (AID 1845222);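 also: NLuc secreted into diluted conditioned medium of S16 cells; series mostly up to about 54 µM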
Method in brief: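 Using secreted nanoluciferase in S16 culture medium (0.22 um filtered, 1:55 dilution), compounds were preincubated 15 min at RT. Signal was generated with Nano-Glo reagent (1:100) over 5 min.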

[6] = Primary redox qHTS assay for identification of artifact compounds. (AID 1845223)
Method in brief: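 Redox-cycling detection via DTT (250 uM final) oxidation coupled to Amplex Red (25 uM)/HRP (250 mU/mL) in HBSS. 15 min preincubation plus 30 min after DTT, room temperature. Ex/Em 525/598 nm; 4-parameter Hill fit against DMSO and 10 uM DA3003.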

Phospholipid hydroperoxide glutathione peroxidase GPX4 (Homo sapiens), sequence (P36969 whole entry, looked up): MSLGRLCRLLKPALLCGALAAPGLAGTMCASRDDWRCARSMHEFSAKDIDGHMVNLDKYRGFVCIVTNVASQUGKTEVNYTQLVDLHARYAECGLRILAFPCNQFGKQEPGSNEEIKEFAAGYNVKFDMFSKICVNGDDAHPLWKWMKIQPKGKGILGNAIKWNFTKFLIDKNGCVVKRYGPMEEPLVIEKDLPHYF
Glutathione peroxidase 1 (Homo sapiens), sequence (P07203 whole entry, looked up): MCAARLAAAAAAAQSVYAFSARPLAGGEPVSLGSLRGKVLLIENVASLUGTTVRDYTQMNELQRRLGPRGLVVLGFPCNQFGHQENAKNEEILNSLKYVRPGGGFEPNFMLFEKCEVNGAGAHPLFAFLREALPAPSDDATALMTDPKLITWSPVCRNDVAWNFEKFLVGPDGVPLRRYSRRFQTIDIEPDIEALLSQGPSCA

CCCC(CCC)C(=O)NCc1ccc2c(cnn2-c2ccccc2OC)c1
Potency [1]: inactive
Potency [2]: inactive
Potency [3]: inactive
Potency [4]: inactive
Potency [5]: inactive
Potency [6]: inactive

COC1=CC(=O)C=C(C)C12Oc1c(Cl)c(OC)cc(OC)c1C2=O (configuration not stated)
Potency [1]: inactive
Potency [2]: inactive
Potency [3]: inactive
Potency [4]: inactive
Potency [5]: inactive
Potency [6]: inactive

CC(C)(C)Oc1ccc(OCC2Cc3ccccc3CN2C(=O)c2cccc3ccccc23)cc1 (configuration not stated)
Potency [1]: inactive
Potency [2]: inactive
Potency [3]: inactive
Potency [4]: inactive
Potency [5]: inactive
Potency [6]: inactive

CC1=CC2/C=C(\C)CCC(O)C(=O)C(O)CC(=O)C23C(=O)NC(CC(C)C)C3C1C (configuration not stated)
Potency [1]: inactive
Potency [2]: inactive
Potency [3]: inactive
Potency [4]: inactive
Potency [5]: inactive
Potency [6]: inactive

Cc1ccc(F)cc1S(=O)(=O)N[C@@H]1CCN(Cc2ccc(OC(C)C)cc2)C1
Potency [1]: inactive
Potency [2]: inactive
Potency [3]: inactive
Potency [4]: inactive
Potency [5]: inactive
Potency [6]: inactive

CCOc1ccc(Cc2nc(-c3c(C)nc4ccccn34)cs2)cc1
Potency [1]: inactive
Potency [2]: inactive
Potency [3]: inactive
Potency [4]: 1680 nM (active)
Potency [5]: inactive
Potency [6]: inactive

CCCCOc1ccc(S(=O)(=O)n2c(C)nc3ccccc32)cc1
Potency [1]: inactive
Potency [2]: inactive
Potency [3]: inactive
Potency [4]: inactive
Potency [5]: inactive
Potency [6]: inactive

Cc1cccc(-c2[nH]ncc2-c2ccc(F)c(-c3cnn(CCO)c3)c2)n1
Potency [1]: inactive
Potency [2]: inactive
Potency [3]: inactive
Potency [4]: inactive
Potency [5]: inactive
Potency [6]: inactive

OC(CC1c2ccccc2-c2cncn21)C1CCCCC1 (configuration not stated)
Potency [1]: inactive
Potency [2]: inactive
Potency [3]: inactive
Potency [4]: inactive
Potency [5]: inactive
Potency [6]: inactive

COC(=O)c1ccc(N2CCN(C)CC2)c(NC(=O)c2cccc(OC)c2)c1
Potency [1]: inactive
Potency [2]: inactive
Potency [3]: inactive
Potency [4]: inactive
Potency [5]: inactive
Potency [6]: inactive

Nc1nc2c(c(N3CC[C@@H](N)C3)n1)CCCc1ccccc1-2
Potency [1]: inactive
Potency [2]: inactive
Potency [3]: inactive
Potency [4]: inactive
Potency [5]: inactive
Potency [6]: inactive

C=C1CC[C@@H]2[C@](C)(CO)[C@H](O)CC[C@@]2(C)[C@@H]1CC(=O)C1=CCOC1=O
Potency [1]: inactive
Potency [2]: inactive
Potency [3]: inactive
Potency [4]: inactive
Potency [5]: inactive
Potency [6]: inactive

CC(=O)OC1CC(C)C2(CCC3(CC(=O)OC3O)O2)C2(C)CCCC(C)(C)C12 (configuration not stated)
Potency [1]: inactive
Potency [2]: inactive
Potency [3]: inactive
Potency [4]: inactive
Potency [5]: inactive
Potency [6]: inactive

CCCC(Nc1nc(-c2ccc(NC(=O)NCC)c(OC)c2)ncc1C)c1cccnc1 (configuration not stated)
Potency [1]: inactive
Potency [2]: inactive
Potency [3]: inactive
Potency [4]: inactive
Potency [5]: inactive
Potency [6]: inactive

O=C(Nc1ccc2[nH]c(=O)oc2c1)C(=O)N1CCC(Cc2ccc(F)cc2)CC1
Potency [1]: inactive
Potency [2]: inactive
Potency [3]: inactive
Potency [4]: inactive
Potency [5]: inactive
Potency [6]: inactive

N#Cc1cc(C2=Nc3ccc(Br)cc3NC(=O)C2)ccn1
Potency [1]: inactive
Potency [2]: inactive
Potency [3]: inactive
Potency [4]: inactive
Potency [5]: inactive
Potency [6]: inactive

O=C(Nc1ccc(C(O)(C(F)(F)F)C(F)(F)F)cc1)c1ccc(C(F)(F)F)cc1
Potency [1]: inactive
Potency [2]: inactive
Potency [3]: inactive
Potency [4]: inactive
Potency [5]: inactive
Potency [6]: inactive

COc1cc(NC(=O)c2cccc(-n3cc(NC(=O)Nc4cccc(C)c4)cn3)c2)cc(OC)c1OC
Potency [1]: inactive
Potency [2]: inactive
Potency [3]: inactive
Potency [4]: inactive
Potency [5]: inactive
Potency [6]: inactive

Nc1nccc(-c2c(-c3ccc(F)cc3)ncn2C2CCCCC2)n1
Potency [1]: inactive
Potency [2]: inactive
Potency [3]: inactive
Potency [4]: inactive
Potency [5]: inactive
Potency [6]: inactive

C=C(C)C(=O)O[C@H]1C[C@@](C)(O)C2(O)CCC(C)(/C=C3/OC(=O)C(COC)=C31)O2 (some centres not stated)
Potency [1]: inactive
Potency [2]: inactive
Potency [3]: inactive
Potency [4]: inactive
Potency [5]: inactive
Potency [6]: inactive

COc1ccc(CN2CCN(C(=O)CCNC(=O)c3ccc(C(C)(C)C)cc3)CC2)cc1
Potency [1]: inactive
Potency [2]: inactive
Potency [3]: inactive
Potency [4]: inactive
Potency [5]: inactive
Potency [6]: inactive

CC(C)(Cc1nc(-c2ccc(O)cn2)no1)C(=O)NC1=C(C(=O)O)CCCC1
Potency [1]: inactive
Potency [2]: inactive
Potency [3]: inactive
Potency [4]: inactive
Potency [6]: inactive

CC(=O)OCC(=O)[C@@]12O[C@@H]1C[C@H]1[C@@H]3CC=C4C[C@@H](O)CC[C@]4(C)[C@H]3CC[C@@]12C
Potency [1]: inactive
Potency [2]: inactive
Potency [3]: inactive
Potency [4]: inactive
Potency [5]: inactive
Potency [6]: inactive

C[C@H](Nc1ncnc2nc[nH]c12)c1cc2cccc(Cl)c2c(=O)n1-c1ccccc1
Potency [1]: inactive
Potency [2]: inactive
Potency [3]: inactive
Potency [4]: inactive
Potency [6]: inactive

From PubChem BioAssay (NCATS)
